Giardia killer – Small Molecules that selectively kill Giardia lamblia: qHTS; Giardia lamblia trophozoite viability; activity change, % at 7.66 µM, hits read low; 340,000 compounds, 0.15% hits; in the data active = activity change below about -80%; inconclusive = between about -30% and that limit;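 also: parasites exposed to compound for two days anaerobically before the ATP read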
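Killing of trophozoites was scored by loss of ATP luminescence after a 48 hrs anaerobic exposure to compounds at 37 deg C, using 100 cells per well.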
BRCA1 expr up – qHTS Assay to Identify Small Molecule Activators of BRCA1 Expression | MCF7-BRCA1-FFLuc reporter, luminescence, 48 h; response scale: scaled: vehicle 0%, 10 µM genistein 100% | 380,000 compounds, 1.1% hits | Potency, µM (titrated, usually from 46.1 µM), most hits filed as activators; also: nearly all actives have a fitted effect of over 80% in size
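48 h compound treatment of MCF7-BRCA1-FFLuc cells (phenol-red free MEM, 37 °C), then 15 min with luciferase substrate and luminescence imaging.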
ELG1 repair inh – qHTS screen for small molecules that inhibit ELG1-dependent DNA repair in human embryonic kidney (HEK293T) cells expressing luciferase-tagged ELG1; Potency, µM (top dose mostly 46.1 µM), most hits filed as inhibitors; 330,000 compounds, 2.3% hits; AID 504467, 2011; HEK293T ELG1-luciferase reporter, luminescence, 16 h; DNA damage induced by 5-fluorouridine; also: nearly all actives have a fitted effect of over 55% in size
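Cells (2,000 per well) received 5-fluorouridine plus test compound or DMSO and were incubated 16 hr at 37 °C, 5% CO2. Luciferase activity was read by luminescence 30 min after ONE-Glo addition; signal suppression marked inhibition of damage-induced ELG1 function.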
RORgamma inh – qHTS for inhibitors of ROR gamma transcriptional activity; 310,000 compounds, 5.4% hits; Potency, µM (highest dose often 53.6 µM), most hits filed as inhibitors; Drosophila S2 Gal4-RORgamma UAS-luciferase reporter, 20 h; Nuclear receptor ROR-gamma (Mus musculus), P51450; also: nearly all actives have a fitted effect of over 60% in size
Target sequence (P51450 whole entry, looked up, the tested form may be a part): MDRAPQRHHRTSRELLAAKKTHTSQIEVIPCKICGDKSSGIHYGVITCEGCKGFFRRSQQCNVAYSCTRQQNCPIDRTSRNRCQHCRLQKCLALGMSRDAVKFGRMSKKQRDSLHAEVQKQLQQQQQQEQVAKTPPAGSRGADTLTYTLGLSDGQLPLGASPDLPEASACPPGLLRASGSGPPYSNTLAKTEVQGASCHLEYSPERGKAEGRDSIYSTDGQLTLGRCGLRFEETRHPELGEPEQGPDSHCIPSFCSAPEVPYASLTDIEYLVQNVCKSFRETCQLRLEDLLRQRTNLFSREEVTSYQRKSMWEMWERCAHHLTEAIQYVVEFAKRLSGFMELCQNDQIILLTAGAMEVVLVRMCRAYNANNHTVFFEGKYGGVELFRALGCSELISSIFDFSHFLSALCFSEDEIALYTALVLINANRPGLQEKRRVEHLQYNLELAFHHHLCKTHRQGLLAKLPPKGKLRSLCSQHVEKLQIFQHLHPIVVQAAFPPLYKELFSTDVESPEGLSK
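A Gal4/UAS one-hybrid system in insect cells: metallothionein-promoter Gal4–ROR gamma fusion plus Photinus luciferase reporter. Copper sulfate 700 uM final, 20 hr ambient incubation, luminescent detection after 10 min with reagent.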
p53 reactivation – qHTS assay for re-activators of p53 using a Luc reporter; H1299 p53-A138V BP100-luciferase reporter, luminescence, 24 h; Potency, µM (titrated, usually from 92.2 µM), hits mostly activators; AID 504706, 2011; 320,000 compounds, 0.063% hits; also: nearly all actives have a fitted effect of over 45% in size
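p53-null H1299 cells stably carrying temperature-sensitive p53-A138V and a BP100-luciferase reporter were pinned with compounds (4-point, 1:5 series) and held 24 hrs at 37 deg C. Luminescence was read 10 min after detection reagent.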
Gal4-VP16 FLuc – VP16 counterscreen qHTS for inhibitors of ROR gamma transcriptional activity; Potency, µM (series often up to 53.6 µM), actives largely listed as inhibitors; Drosophila S2 Gal4-VP16 UAS-luciferase, luminescence, 20 h; AID 2546, 2010; 310,000 compounds, 3.5% hits;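 also: Gal4-VP16 expression switched on by copper sulfate through the metallothionein promoter; nearly all actives have a fitted effect of over 50% in size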
ELG1 FLuc counter – qHTS screen for small molecules that inhibit ELG1-dependent DNA repair: Hit Confirmation in Cell-Based Luciferin Assay; shares compounds with ELG1 repair inh; Potency, µM (doses to about 46.1 µM), usual class: inhibitors; cell-free firefly luciferase luminescence counter-screen, ViewLux; AID 624247, 2012; 350 compounds, 3% hits
ELG1-Luc inh – HTS assay for small molecules that inhibit ELG1-dependent DNA repair in human embryonic kidney (HEK293T) cells expressing luciferase-tagged ELG1: Hit Confirmation; shares compounds with ELG1 repair inh; AID 624248, 2012; HEK293T ELG1-luciferase levels, luminescence; cells co-treated with 5-fluorouridine; 670 compounds, 68% hits; Potency, µM (doses to about 46.1 µM), usual class: inhibitors; also: nearly all actives have a fitted effect of over 55% in size
ELG1-Luc MMS – confirmation of human ELG1 repair inhibitors, MMS stimulated. shares compounds with ELG1 repair inh. HEK293T luciferase-tagged ELG1 level, MMS stimulated. Potency, µM (series often up to 46.1 µM), actives largely listed as inhibitors. 670 compounds, 53% hits. AID 624249; also: nearly all actives have a fitted effect of over 60% in size
ELG1 5-FU – qHTS screen for small molecules that inhibit ELG1-dependent DNA repair: Hit Confirmation with 5FU Viability; shares compounds with ELG1 repair inh; 670 tested, under 10 active; cell viability with 5-FU, ELG1-dependent repair; Potency, µM (series often up to 46.1 µM), actives largely listed as cytotoxic;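 also: ELG1-luc HEK293T cells cotreated with 5-fluorouridine at 10 µM final; viability measured 16 h after compound addition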
ELG1 MMS viab – qHTS screen for small molecules that inhibit ELG1-dependent DNA repair: Hit Confirmation with MMS Viability. shares compounds with ELG1 repair inh. Cell viability with MMS, ELG1-dependent DNA repair. Potency, µM (top dose mostly 46.1 µM), hits mostly cytotoxic. 670 compounds, 33% hits;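 also: ELG1-luc HEK293T cells co-treated with 10 µM MMS; viability read 16 h after compound addition; nearly all actives have a fitted effect of over 60% in size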
ELG1 unstim viab – qHTS screen for small molecules that inhibit ELG1-dependent DNA repair: Hit Confirmation with Unstimulated Viability Assay | shares compounds with ELG1 repair inh | cell viability counter-screen, unstimulated, luminescence | Potency, µM (highest dose often 45.9 µM), usual class: cytotoxic | 900 compounds, 8% hits | AID 624252, 2012;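 also: compound exposure lasted 16 hours before reading; nearly all actives have a fitted effect of over 55% in size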
FLuc biochem – qHTS screen for small molecules that inhibit ELG1-dependent DNA repair: Hit Confirmation in Biochemical Luciferin Assay; Potency, µM (doses to about 57.5 µM), hits mostly inhibitors; purified firefly luciferase, luminescence counter-screen; AID 624253, 2012; 350 compounds, 10% hits; shares compounds with ELG1 repair inh
A number is an active result; [ ] = another dose, or the depositor's remark. Only some compounds are listed: those with a hit (about 7.6% of all), similar ones and a draw of the others. Unless noted, calls follow the shape of the dose curve; as a rule, active = well fitted curve in the direction sought with a large enough effect; inconclusive = small, poorly fitted or top-dose-only effect, or another doubt; inactive = no such curve, though single readings can be large; an effect the other way counts as inactive or inconclusive.

How did CC(C)OC(=O)CC1C(=O)NCCN1C(=S)NC(=O)c1ccccc1 (stereo not drawn) do in these assays?
Giardia killer: inactive; BRCA1 expr up: inactive; ELG1 repair inh: inactive; RORgamma inh: inactive; p53 reactivation: inactive; Gal4-VP16 FLuc: inactive[10 µM]

What do the screens show for `O=C(CN1CCN(Cc2ccccc2Cl)CC1)N/N=C/C=C/c1ccccc1[N+](=O)[O-]`?
Giardia killer: inactive; BRCA1 expr up: inactive; ELG1 repair inh: inactive; RORgamma inh: inconclusive; p53 reactivation: inactive; Gal4-VP16 FLuc: inconclusive

What do the screens show for `C(=C\c1ccc2ccccc2n1)/c1cccnc1`?
BRCA1 expr up: inactive; ELG1 FLuc counter: inactive; ELG1 unstim viab: inconclusive; FLuc biochem: 0.29µM

Results for CN(C)c1ccnc2sc3c(=O)n(-c4ccccc4)cnc3c12 ?
Giardia killer: inactive; BRCA1 expr up: inactive; ELG1 repair inh: 11.6µM; RORgamma inh: inactive; p53 reactivation: inactive; Gal4-VP16 FLuc: inactive; ELG1 FLuc counter: inactive; ELG1-Luc inh: 15.8µM; ELG1-Luc MMS: inconclusive; ELG1 5-FU: inactive; ELG1 MMS viab: inactive; ELG1 unstim viab: inconclusive; FLuc biochem: inactive

Results for O=C(NC1CCCC1)c1ccc(CS(=O)(=O)c2ccc(Cl)cc2)o1 ?
Giardia killer: inactive; BRCA1 expr up: inactive; ELG1 repair inh: inactive; RORgamma inh: inactive; p53 reactivation: inactive; Gal4-VP16 FLuc: inactive

What do the screens show for `COc1ccc2c(C)cc(SCC(=O)N3CCOCC3)nc2c1`?
Giardia killer: inactive; BRCA1 expr up: inactive; ELG1 repair inh: inactive; RORgamma inh: inactive; p53 reactivation: inactive; Gal4-VP16 FLuc: inactive; ELG1 FLuc counter: inactive; ELG1 unstim viab: inconclusive; FLuc biochem: inconclusive

How did CCCCCn1c(N)c(-c2nc3ccccc3s2)c2c([N+](=O)[O-])nn(C)c(=O)c21 do in these assays?
Giardia killer: inactive; BRCA1 expr up: inactive; ELG1 repair inh: 0.73µM; RORgamma inh: inactive; p53 reactivation: inactive; Gal4-VP16 FLuc: inactive; ELG1 FLuc counter: inconclusive; ELG1-Luc inh: 5µM; ELG1-Luc MMS: 28µM; ELG1 5-FU: inconclusive; ELG1 MMS viab: inconclusive; ELG1 unstim viab: inactive; FLuc biochem: inactive

Results for O=C1c2ccccc2CN2C(=O)c3ccccc3CN12 ?
Giardia killer: inactive; BRCA1 expr up: inactive; ELG1 repair inh: inactive; RORgamma inh: inactive; p53 reactivation: inactive; Gal4-VP16 FLuc: inactive

Results for Cc1ccc(-n2c(SCC(=O)N3CC(=O)Nc4ccccc43)nc3ccccc3c2=O)cc1C ?
Giardia killer: inactive; BRCA1 expr up: inactive; ELG1 repair inh: inconclusive; RORgamma inh: inactive; p53 reactivation: inactive; Gal4-VP16 FLuc: inactive

How did COc1ccc(NC(=O)c2sc3nc(N4CCOCC4)c4c(c3c2N)CC(C)(C)OC4)cc1 do in these assays?
Giardia killer: inactive; BRCA1 expr up: inactive; ELG1 repair inh: 0.411µM; RORgamma inh: inactive; p53 reactivation: inactive; Gal4-VP16 FLuc: inactive; ELG1 FLuc counter: inactive; ELG1-Luc inh: 0.354µM; ELG1-Luc MMS: inactive; ELG1 5-FU: inconclusive; ELG1 MMS viab: inactive; ELG1 unstim viab: inactive; FLuc biochem: inactive

Results for C(=C\c1ccc2ccccc2n1)/c1ccc2ccccc2n1 ?
ELG1 FLuc counter: inactive; ELG1 unstim viab: inactive; FLuc biochem: 0.29µM

Results for O=C(Nc1cc(Br)ccc1O)c1cnn2c(C(F)F)cc(C3CC3)nc12 ?
Giardia killer: inactive; BRCA1 expr up: inactive; ELG1 repair inh: 2.3µM; RORgamma inh: inactive; p53 reactivation: inactive; Gal4-VP16 FLuc: inactive; ELG1-Luc inh: 1µM; ELG1-Luc MMS: inactive; ELG1 5-FU: inconclusive; ELG1 MMS viab: inactive; ELG1 unstim viab: inconclusive

How did CCC(C)[C@H]1CNCCN1CCc1cc(C(F)(F)F)cc(C(F)(F)F)c1 (stereo partly drawn) do in these assays?
Giardia killer: inactive; BRCA1 expr up: inactive; ELG1 repair inh: 3.5µM; p53 reactivation: inactive; ELG1-Luc inh: inactive; ELG1-Luc MMS: 22µM; ELG1 5-FU: inconclusive; ELG1 MMS viab: 22µM; ELG1 unstim viab: inconclusive

Screening data deposited in PubChem by National Center for Advancing Translational Sciences (NCATS).
